Source: PubChem BioAssay
An excerpt weighted towards active compounds, which were near 3.9% of everything screened.
PrPC TRFRET: cell surface PrPC inhibition, primary TR-FRET screen; 370,000 compounds, 0.43% hits; TR-FRET read-out; inhibition, % at 13.8 µM; P04156; AID 720596; in the data active = inhibition above about 24%; also: 0% = median of the test wells and 100% = reference compound wells
GDH-TPI counter: GDH-TPI coupled enzyme inhibition counter-screen | AID 588335 | inhibition, % at 4.8 µM | 360,000 compounds, 1.2% hits | GDH-TPI coupled enzyme counterscreen, NADH absorbance; in the data active = inhibition above about 30%;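 also: 0% = DMSO wells and 100% = wells lacking the enzyme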
Vc quorum ag-1: inducers of Vibrio cholerae quorum light production without autoinducers; V. cholerae BH1578 lux reporter, luminescence, 6 h; 350,000 compounds, 0.16% hits; AID 588436; activation, % at 18.7 µM; in the data active = activation mostly above about 9.7%, no sharp cut-off
Mtb FBA inh: inhibitors of M. tuberculosis fructose-bisphosphate aldolase; P9WQA3; purified M. tuberculosis FBA, fluorescence read-out; inhibition, % at 1 µM; 360,000 compounds, 2.3% hits; AID 588726; in the data active = inhibition above about 27%;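 also: 0% = vehicle and 100% = reference inhibitor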
Target sequence (P9WQA3 whole entry, looked up): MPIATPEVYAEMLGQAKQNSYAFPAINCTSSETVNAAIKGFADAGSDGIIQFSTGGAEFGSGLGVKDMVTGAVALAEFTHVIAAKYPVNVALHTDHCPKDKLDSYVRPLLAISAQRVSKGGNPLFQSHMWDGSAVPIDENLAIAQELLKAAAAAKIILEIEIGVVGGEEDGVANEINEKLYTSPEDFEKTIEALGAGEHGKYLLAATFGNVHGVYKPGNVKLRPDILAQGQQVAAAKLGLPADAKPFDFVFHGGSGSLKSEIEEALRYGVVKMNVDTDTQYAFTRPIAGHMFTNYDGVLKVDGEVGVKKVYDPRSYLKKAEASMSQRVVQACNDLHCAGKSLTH
3CLpro inhibitor: SARS-CoV 3CLpro protease inhibition; inhibition, % at 6 µM; recombinant SARS-CoV 3CLpro, quenched FRET peptide cleavage; P0C6X7; 290,000 compounds, 0.14% hits; AID 1706; in the data active = inhibition above about 12%
Vc quorum ag-2: quorum light induction in BH1578 reporter strain. 620 tested, under 10 active. AID 602243. activation, % at 50 µM. V. cholerae BH1578 lux reporter, luminescence, 6 h. shares compounds with Vc quorum ag-1; call rule not given here
HeLa tox: kills HeLa cells within 24 hours; shares compounds with Vc quorum ag-1; HeLa viability, CellTiter-Glo ATP luminescence; activity change, negative = cytotoxicity, % at 35 µM; 25 tested, under 10 active; AID 624140;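 active = signal drop with fitted half-maximal concentration at or below twice the highest valid dose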
The depositor's hits bear a star; i = inactive; nt = not tested or not shown; + = active, no number.

SMILES	PrPC TRFRET	GDH-TPI counter	Vc quorum ag-1	Mtb FBA inh	3CLpro inhibitor	Vc quorum ag-2	others
CCOC(=O)c1cc2c(=O)n3ccccc3nc2n(C(C)C)c1=NC(=O)c1c(-c2ccccc2Cl)noc1C	-1	-1	i	18	-1	nt
COC(=O)[C@@]12C[C@@H](CC(=O)NCc3cccc(C(F)(F)F)c3)C(=O)N(CCc3ccc(OC)c(OC)c3)C1=CCC(C)(C)C2	-3	nt	nt	nt	nt	nt
CC1CN(Cc2ccco2)C(=S)NC1=O (stereo unspecified)	0	6	i	0	nt	nt
Cc1ccc(S(=O)(=O)Nc2cc(C(=O)NCCN(C)C)ccc2N2CCCCC2)cc1	-9	5	17*	4	-1	0
Cc1ccc(/C=C/C(=O)OCC(=O)NCCc2ccc(S(N)(=O)=O)cc2)o1	-3	30	26*	1	nt	7
COc1ccc(NC(=O)c2cccc(S(=O)(=O)N3CCCCCC3)c2)cc1	2	-3	0	0	5	nt
Cc1oc(-c2cccs2)nc1CS(=O)CC(=O)NCc1ccc2c(c1)OCO2 (stereo unspecified)	-7	10	0	0	4	nt
CCn1nnnc1NCc1ccc(SC)cc1	7	-12	nt	-3	-1	i
COc1cccc(Nc2nc(NCCO)c3ccccc3n2)c1	-3	-8	40*	2	-3	1
Cc1ccc(C(=O)OCC(=O)Nc2ccccc2)cc1NC(=O)c1ccco1	-3	3	7	3	0	0
COc1ccc(NC(=O)/C=C/c2cc(OC)c(OC)c(OC)c2)cn1	2	4	-1	4	-3	nt
COc1ccc2c(Cl)c(C(=O)NN3CCN(C)CC3)sc2c1	-5	3	0	1	-3	nt
Cc1ccc(Oc2nccc(-c3ccc(Cl)cc3)n2)cc1	-2	-3	12	5	-4	0
OC(Cc1ccccc1Br)c1ncc(-c2cccc(C(F)(F)F)c2)[nH]1 (stereo unspecified)	3	8	-1	-3	nt	nt
CCOC(=O)N1CCN(C(=O)C[C@@H]2C[C@@]3(C(=O)OC)CC(C)(C)CC=C3N(Cc3cccc4ccccc34)C2=O)CC1	9	nt	nt	nt	nt	nt
Cc1cccc(N2CCN(C(=O)Cn3cccc3C(=O)c3ccccc3)CC2)c1C	2	3	21	-1	1	0
Cc1cc(C)cc(OC(=O)c2cccnc2)c1	-8	3	32*	2	-2	0
Cc1cc(C)n2cc(COc3ccc4ccccc4c3)nc2n1	-4	-3	+	1	-8	287
Cc1ccc(-c2csc(NC(=O)c3ccccc3F)c2C(=O)O)cc1	20	25	-1	4	10	nt
CN1C(=O)c2ccc(N(C)C)cc2C1=O	-9	16	1	-3	-1	nt
COc1ccc(Cl)cc1NC(=O)COC(=O)c1ccc(C)o1	2	-2	nt	-2	nt	i	HeLa tox=-7
CCOC(=O)C1CCN(C(=O)C2c3ccccc3C(=O)N(C)C2c2ccc(OC)cc2)CC1 (stereo unspecified)	6	3	17*	-1	-11	1
Cc1cc(COc2ccccc2O)on1	7	-10	12	2	-2	201
CC1(C)CC(=O)C=C(c2ccc(-c3ccccc3)cc2)C1	-1	-3	i	0	nt	nt
COC(=O)c1cc(Br)ccc1OC(=O)c1cccnc1	-5	-2	17*	-3	1	0
SMILES	PrPC TRFRET	GDH-TPI counter	Vc quorum ag-1	Mtb FBA inh	3CLpro inhibitor	Vc quorum ag-2	others
COC(=O)c1ccc(-c2nc3cc(Cl)c(N)cc3s2)cc1	-2	-5	25*	6	0	0
CCC(C)NC(=O)c1ccccc1-c1nc2ccccc2[nH]1 (stereo unspecified)	-8	6	0	5	-2	nt
COc1ccc(C(=O)OCCN2CCN(C3CN(Cc4cn(Cc5cccc(F)c5)nn4)S(=O)(=O)C3)CC2)cc1OC (stereo unspecified)	-1	nt	nt	nt	nt	nt
COc1ccccc1-c1nc2n(n1)C(c1ccccc1Cl)C(C(N)=O)=C(C)N2 (stereo unspecified)	-5	2	0	1	-4	nt
O=C(O)/C=C/C(=O)Nc1cccc2c1-c1ccccc1C2=O	-26	16	i	-1	nt	nt
COc1ccc(NC(=O)CSc2ccc3c(c2)OCCO3)cc1OC	7	-6	25*	2	-4	0
CCn1nnnc1NCc1ccc(N2CCCC2)cc1	0	-3	nt	-2	-2	i	HeLa tox=13
COCCNC(=S)N(CCCO)Cc1cc2cc3c(cc2[nH]c1=O)OCCO3	-1	9	389*	14	-3	2
Cn1c(=NC(=O)CCl)sc2ccccc21	9	9	-1	2	0	nt
O=C(c1cn(-c2ccccc2)nc1-c1cccs1)N1CCOCC1	0	3	25*	-2	4	0
COc1ccccc1CN(C)C(=O)c1cccc(S(=O)(=O)N2CCCc3ccccc32)c1	-2	0	-1	-2	nt	nt
COCCCn1c(=O)c2ccccc2n(Cc2ccccc2)c1=O	5	-14	0	2	1	nt
CC(=O)Oc1ccc(-c2ccc(C(=O)O)cc2)cc1	3	-9	25*	5	0	0
Cc1ccc(C(=O)NNC(=O)CSc2nnc(C(C)C)n2C)cc1	4	3	i	0	5	nt
CNc1nc2c(C)cccn2c(=O)c1C=NCc1ccccc1	-2	12	i	8	-2	nt
O=C(OCc1cc(=O)n2ccsc2n1)c1ccc(OC(F)F)cc1	1	2	13	5	nt	0
Cc1ccc(-n2c(O)c(/C=N/NC(=O)c3ccncc3)c(=O)[nH]c2=O)cc1	-8	25	0	0	2	nt
Cc1nn(-c2ccccc2)c(C)c1NC(=O)COC(=O)c1cccc(OC(F)F)c1	-9	-3	26	1	nt	0
CSc1ccc(C#N)cc1NC(=O)c1ccc(Cl)cc1Cl	1	1	186*	1	-2	0
CCOC(=O)C1=C(C)NC(SC)=NC1c1ccc(OC)cc1 (stereo unspecified)	0	6	25	-5	-1	0
Cn1c(C(=O)NC2CCCCC2)cc2c(=O)n(C)c3ccccc3c21	-6	13	245*	15	0	i
CCCCN1C(=O)C(O)(CC(=O)c2ccccn2)c2ccccc21 (stereo unspecified)	1	7	44*	4	2	200
CC(=O)Nc1nonc1NC(C)=O	2	-5	26*	3	4	1
CCCCc1nc(C(N)=O)c2[nH]c(=O)n(-c3ccc(OCC)cc3)c2n1	nt	9	0	-1	2	nt
CCOC(=O)Nc1ccc(S(=O)(=O)Nc2cc(C)nc(C)n2)cc1	-5	4	12	1	1	13
CCOC(=O)CSc1nc(C)cc(C)c1C#N	-3	7	17*	3	1	0
